Experimental data reported in PubChem BioAssay AID618 (Sanford-Burnham Center for Chemical Genomics, 2007).
Screen size: about 87,000 compounds; about 540 (0.62%) were called active. How the calls were made is not given here. The full list was thinned out, with actives kept by preference. Measured potencies and affinities stand elsewhere.

Assay: inhibitors of MT1-MMP promoter transcription, cell-based, luciferase reporter, luminescence (AID 618);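 further: actives suppress MT1-MMP promoter-driven transcription so potencies describe inhibitors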
Conditions: MT1-MMP promoter luciferase reporter cells

SMILES | outcome
Brc1ccc2nc(CSc3ncn[nH]3)cn2c1 | inactive
Cc1oc(-c2ccccc2)cc1C(N)=O | inactive
Cc1cccc(-n2ncc3c(N4CCN(c5nc(C)cc(C)n5)CC4)ncnc32)c1 | inactive
COc1ccc(C(=O)Nc2nc3ccccc3[nH]2)cc1OC | inactive
O=C(CSC1=NCCS1)N1CCOCC1 | inactive
CC1(C)CC(=O)c2cnn(-c3nc4ccccc4[nH]3)c2C1 | inactive
Cc1nc2nc(-c3cccs3)cn2nc1C | inactive
Cc1ccc(NC(=O)c2cccs2)cc1 | inactive
O=C(CSc1nnc(Cc2ccccc2)o1)NC1CCCCC1 | inactive
Nc1ccc2c(c1)-c1ccccc1S(=O)(=O)N2 | inactive
Cc1ccc(C2C(C#N)=C(N)Oc3n[nH]c(C)c32)cc1 (stereo not drawn) | inactive
O=C(NC1=NCCS1)C1COc2ccccc2O1 (stereo not drawn) | active
COc1ccc(C(c2sc3nc(C)nn3c2O)N2CC(C)OC(C)C2)cc1OC (stereo not drawn) | inactive
O=C(CSc1nnc(COc2ccc(Cl)cc2)o1)N1c2ccccc2CCc2ccccc21 | active
CC(C)n1c(-c2ccc(N(C)C)cc2)nc2ccccc21 | inactive
Cc1nnc(Sc2nc(Sc3nnc(C)s3)nc(N3CCN(C)CC3)n2)s1 | active
Cc1ccc(-c2nnc(Nc3ccccc3)o2)cc1 | active

SMILES | outcome
COc1ccc(C2=Nn3c(nnc3-c3ccccc3)SC2)cc1OC | inactive
COc1ccccc1C(=O)Nc1ccc2c(c1)nc1n2CCSC1 | inactive
CC(C)(C)NCC(O)COc1ccccc1C(=O)CCc1ccccc1 (stereo not drawn) | inactive
Cc1cc(NCCCn2ccnc2)n2nc(C)c(-c3ccccc3)c2n1 | inactive
CN1CCN(/C=N/c2sc3c(c2C#N)CCCCC3)CC1 | inactive
CCOc1cc(N2CCOCC2)c(OCC)cc1NC(=O)CCS(=O)(=O)c1ccc(Cl)cc1 | inactive
CC(=O)c1ccc(NS(=O)(=O)c2ccc(CC(C)C)cc2)cc1 | inactive
CC(=O)NC(c1ccco1)c1ccc2cccnc2c1O (stereo not drawn) | inactive
Cc1ccc2[nH]c(C(=O)O)c(-c3ccccc3)c2c1 | inactive
CC(C)CCNC(=O)C1C2C=CC3(CN(Cc4ccccc4Cl)C(=O)C13)O2 (stereo not drawn) | inactive
c1cncc(CNc2c3c(nc4nnnn24)CCCC3)c1 | inactive
O=C(NCc1ccc(F)cc1)C1CCC(=O)N1CCc1ccccc1 (stereo not drawn) | inactive
Cc1ccc(-c2c(C(=O)N3CCOCC3)oc(=O)c3ccccc23)cc1 | inactive
CCN1C(=O)/C(=C2\C=Cc3ccccc3N2CC)OC1=S | inactive
O=C(Nc1ccc(-c2nc3cc(Cl)ccc3o2)cc1)C1CCCO1 (stereo not drawn) | inactive
Cc1cc(NC(=O)CSc2nc3c(sc4ccccc43)c(=O)n2CCc2ccccc2)n[nH]1 | inactive
